High-throughput results deposited in PubChem by several laboratories.
Anthrax LF inh2: anthrax lethal factor protease inhibition | multiplex microsphere protease cleavage assay, LF | P15917 | inhibition, % at 10 µM | 0.12% of 360,000 active; note: plate controls were buffer without enzyme for full effect and enzyme alone for no effect
Target sequence (P15917 whole entry, looked up): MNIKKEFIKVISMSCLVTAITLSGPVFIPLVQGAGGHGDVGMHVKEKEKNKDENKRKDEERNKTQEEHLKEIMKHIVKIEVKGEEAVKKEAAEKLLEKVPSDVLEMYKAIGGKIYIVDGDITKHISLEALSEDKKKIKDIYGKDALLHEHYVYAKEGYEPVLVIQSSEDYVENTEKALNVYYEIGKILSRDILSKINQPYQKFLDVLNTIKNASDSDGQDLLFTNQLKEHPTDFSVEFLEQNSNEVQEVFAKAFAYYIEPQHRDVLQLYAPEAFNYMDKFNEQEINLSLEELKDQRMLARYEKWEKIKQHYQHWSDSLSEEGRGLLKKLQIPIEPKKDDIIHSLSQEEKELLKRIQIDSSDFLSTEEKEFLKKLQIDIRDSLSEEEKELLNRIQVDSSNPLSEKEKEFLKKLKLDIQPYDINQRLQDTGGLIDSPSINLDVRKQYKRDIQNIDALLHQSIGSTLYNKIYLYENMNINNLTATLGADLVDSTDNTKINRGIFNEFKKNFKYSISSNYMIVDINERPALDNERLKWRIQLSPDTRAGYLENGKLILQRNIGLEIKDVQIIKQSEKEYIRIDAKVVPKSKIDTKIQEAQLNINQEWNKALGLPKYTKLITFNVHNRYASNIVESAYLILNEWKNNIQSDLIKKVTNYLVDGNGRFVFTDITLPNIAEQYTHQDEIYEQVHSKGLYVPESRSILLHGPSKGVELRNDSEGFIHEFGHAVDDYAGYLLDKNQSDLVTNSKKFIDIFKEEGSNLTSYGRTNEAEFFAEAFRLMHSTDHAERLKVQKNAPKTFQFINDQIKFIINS
BoNT-A LC inh2: BoNT A light chain protease inhibition; multiplex microsphere protease substrate cleavage, flow cytometry; inhibition, % at 10 µM; 0.17% of 360,000 active; AID 588499; note: plate controls were buffer without enzyme for full effect and enzyme alone for no effect
Autofluor counter: compound fluorescence in toxin protease inhibitor counterscreen; fluorescence intensity (no concentration beside the values); 3.1% of 360,000 active; compound autofluorescence counterscreen, microsphere flow cytometry; stronger effect = higher value; in the data active = fluorescence intensity above about 16000; inconclusive = no clear call, values can overlap the other calls
BoNT-F LC inh: inhibitors of Botulinum neurotoxin F light chain protease; AID 588497; Multiplex microsphere protease cleavage assay, flow cytometry; inhibition, % at 10 µM; 0.22% of 360,000 active; in the data active = inhibition above about 35%, passing the limit was not always enough; inconclusive = no clear call, values can overlap the other calls; note: plate controls were buffer without enzyme for full effect and enzyme alone for no effect
DUSP3 inh: inhibitors of human VHR1 phosphatase (DUSP3). P51452. recombinant VHR phosphatase, pNPP absorbance. inhibition, % at 13.3 µM. 0.52% of 290,000 active. AID 1654; in the data active = inhibition above about 50%
SARS 3CLpro inh: SARS-CoV 3CLpro protease inhibition | recombinant SARS-CoV 3CLpro, quenched FRET peptide cleavage | 0.14% of 290,000 active | AID 1706 | inhibition, % at 6 µM; in the data active = inhibition above about 12%
BoNT-A LC CP1: inhibitors of Botulinum neurotoxin A light chain protease; inhibition, % at 10 µM; 3% of 720 active; multiplex microsphere protease assay, flow cytometry; shares compounds with BoNT-F LC inh; in the data active = inhibition above about 32%
BoNTF LC inh 1: inhibitors of Botulinum neurotoxin F light chain protease. shares compounds with BoNT-F LC inh. multiplex microsphere protease cleavage assay, flow cytometry. inhibition, % at 10 µM. 720 tested, under 10 active. AID 602140; call rule not given here
LF protease CP1: blocks anthrax lethal factor protease; shares compounds with BoNT-F LC inh; multiplex microsphere protease cleavage assay, LF; inhibition, % at 10 µM; 720 tested, under 10 active; AID 602142; call rule not given here
* = called active by the depositor; ? = inconclusive; / = no result given. Sampled rows, rich in hits. Any-hit rate of the full collection: about 3.9%. Cut-off read from the data, not from the text of the source, unless noted: active = inhibition above about 30%; inconclusive = no clear call, values can overlap the other calls; inactive = below that.

SMILES	Anthrax LF inh2	BoNT-A LC inh2	Autofluor counter	BoNT-F LC inh	DUSP3 inh	SARS 3CLpro inh	BoNT-A LC CP1	BoNTF LC inh 1	LF protease CP1
Cc1ccc2cc3cc(C(=O)NCCN4CCOCC4)oc3nc2c1	3	1	3441	35*	13	-4	0	-2	-1
CC(=O)c1ccc(NS(=O)(=O)c2cccc(C(=O)Nc3ccccc3C(=O)O)c2)cc1	-2	4	3368	-5	12	7	0	-1	6
CCOC(=O)C1(Cc2ccccc2)CCCN(C(=O)c2ccc(-n3ccnc3)cc2)C1 (configuration not stated)	-2	-2	6872	-4	80	-5	/	/	/
C=CCn1c(CNC(=O)c2ccco2)nnc1SCC(=O)c1ccc(F)cc1	2	-2	3682	25	-14	-2	/	/	/
O=C(Nc1cccc(C(F)(F)F)c1)c1sc(Cl)nc1C(F)(F)F	33*	0	3457	40*	-12	-3	1	-3	-2
CCOC(=O)C1CCN(C(=O)Nc2ccc(OCc3ccccc3)cc2)CC1	31*	-4	3889	?	23	6	0	0	-4
O=C(O)c1cc(-c2ccccc2)c(N2CCOCC2)s1	69*	84*	2262	21	4	-2	0	0	2
O=[N+]([O-])c1ccc(C2=NN(c3ccccc3)C(c3ccco3)C2)cc1 (configuration not stated)	31*	59*	18109*	?	8	0	59*	/	17
CCN1C[C@@H]2[C@@H]3C(=O)N(C)C(=O)[C@@H]3[C@](Cc3ccccc3)(C1=O)N2C(=O)c1ccc(Cl)c(Cl)c1	-4	0	4116	1	/	/	/	/	/
Cc1ccccc1NC(=O)c1cccnc1	10	3	3631	66*	11	3	0	-1	1
O=C(CN(C(=O)CNS(=O)(=O)c1ccc(F)cc1)c1ccccc1F)NCc1ccco1	-4	-2	2961	35*	18	3	1	0	2
COc1ccc(NC(=O)c2nc3ccccc3s2)cc1	-1	-1	1990	-6	-20	-1	/	/	/
O=C(CN(c1ccccc1)S(=O)(=O)c1ccccc1)Nc1ccc(F)cc1	20	5	3726	6	23	3	/	/	/
c1ccc2c(c1)oc1c(Nc3ccc4c(c3)OCO4)ncnc12	4	0	2438	-5	11	0	/	/	/
O=C(c1ccccc1)N1CCN(Cc2cccc(Oc3ccccc3)c2)CC1	0	4	2577	38*	-5	1	-1	-2	1
CCC(C)NC(=O)c1cc2cc3ccc(OC)cc3nc2s1 (configuration not stated)	-4	2	3620	-4	-4	-1	1	-2	0
CCC(C(=O)N1CCN(c2ncccn2)CC1)c1ccccc1 (configuration not stated)	2	1	3842	6	9	-6	/	/	/
O=[N+]([O-])c1cccc(S(=O)(=O)N2CCCC2)c1	-2	3	2590	33	7	0	-2	-4	-4
CCCc1nc(SCC(=O)N2CCCCCC2)c2c(=O)n(C)c(=O)n(C)c2n1	/	/	/	/	-20	-3	/	/	/
Nc1nc(SCC(=O)Nc2cc(-c3ccccc3)nn2-c2ccccc2)n[nH]1	7	?	5643	40*	23	2	1	-3	-3
Clc1ccc(-c2ncc3ccccn23)cc1	22	51*	5802	3	4	-1	0	-1	1
O=C(NC(=S)N1CCN(c2ccc([N+](=O)[O-])cc2)CC1)c1ccccc1F	0	0	2463	-2	-1	4	/	/	/
CCOC(=O)CSc1nc2sc3c(c2c(=O)n1-c1ccc(OCC)cc1)CCN(C)C3	20	53*	3704	10	-2	3	1	2	4
Cc1cccc(C)c1NC(=O)c1cnccn1	/	/	/	/	0	1	/	/	/
NNC(=O)c1ccc2[nH]c3c(c2c1)CCCC3	2	-1	4272	-3	2	4	/	/	/
SMILES	Anthrax LF inh2	BoNT-A LC inh2	Autofluor counter	BoNT-F LC inh	DUSP3 inh	SARS 3CLpro inh	BoNT-A LC CP1	BoNTF LC inh 1	LF protease CP1
CSc1nc(N)n2nc(-c3ccccc3)cc2n1	-2	1	5298	-9	-7	3	/	/	/
O=C(CNc1ccccc1)Nc1cccc2ccccc12	/	/	/	/	9	0	/	/	/
COc1ccc(C(CNC(=O)c2cccc(S(=O)(=O)Nc3ccccc3OC)c2)N2CCCC2)cc1 (configuration not stated)	4	1	11267	37*	/	/	-10	-2	-4
O=[N+]([O-])c1ccc(Sc2cccc3cccnc23)c2cccnc12	30*	24	4230	8	4	0	17	4	13
O=C(Cc1ccc(Cl)cc1)NC1CCCCCC1	12	-3	3892	40*	-3	1	0	-4	-3
C=CCOC(=O)c1cc(-c2ccc(/C=C3\C(=O)NC(=O)C(C#N)=C3C)o2)ccc1Cl	2	1	5030	2	12	-3	/	/	/
Clc1ccccc1-c1ncc2ccccn12	22	29	4716	1	22	1	2	8	1
CC(C)NC(=O)c1ccc2c(=O)n(C3CCCC3)c(=S)[nH]c2c1	-5	0	9824	2	2	0	/	/	/
CCc1nc2c(OCc3ccc(Cl)cc3Cl)cccn2c1N(C)C(=O)CC(C)C	-4	0	2963	-2	/	/	/	/	/
O=C(Nc1ccc(Cl)cc1)C1Cc2c(-c3ccccc3)ccnc2O1 (configuration not stated)	-3	-1	3870	9	/	/	/	/	/
C=CCN1C(=O)C2(c3ccccc31)C1CCCC=C1C(C#N)=C(N)C2(C#N)C#N (configuration not stated)	0	0	9585	3	17	1	/	/	/
Cc1cc(C)cc(C(=O)NCCCN2CCOCC2)c1	-15	-2	4065	-8	12	6	/	/	/
COc1cc(NC(=O)c2c(OC)cccc2OC)ccc1NC(=O)c1cc2ccccc2o1	32*	-2	3480	-39	14	6	1	-1	0
